USP1 inh = Inhibitors of USP1/UAF1: Primary Screen. AID 743255, 2014. recombinant USP1/UAF1, Ub-Rhodamine cleavage fluorescence. Potency, µM (titrated, usually from 57.1 µM), without a hit: at the top dose activity change, negative = inhibition, hits mostly inhibitors. Ubiquitin carboxyl-terminal hydrolase 1 (Homo sapiens), O94782. actives 0.23% (n = 390,000); also: % is scaled to controls: 0 for no effect and ±100 for the full control effect; nearly all actives have a fitted effect of over 60% in size
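In this screen, compounds sit with the deubiquitinase complex (1nM) for 15 min at room temperature before Ub-Rho is added at 150nM final. Fluorescence rise is then followed for 6 reads every 60 seconds.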
VDR inhibitor = Inhibitors of the vitamin D receptor (VDR): qHTS. Vitamin D3 receptor (Homo sapiens), P11473. actives 0.93% (n = 400,000). VDR-SRC2-3 peptide fluorescence polarization, 2 h. Potency, µM, without a hit: max response, negative = inhibition, hits mostly inhibitors; also: % is scaled to controls: 0 for no effect and ±100 for the full control effect
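After 23 nl compound addition and a short centrifugation, plates sat for 2 hours at ambient temperature; polarization of fluorescence then indicated loss of VDR binding to peptide SRC2-3.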
TSG101-PTAP inh = qHTS Assay for Iinhibitors of HIV-1 Budding by Blocking the Interaction of PTAP/TSG101. Tumor susceptibility gene 101 protein (Homo sapiens), Q99816. Fluorescence polarization, FITC-PTAP peptide / Tsg101 binding. Potency, µM (titrated, usually from 115 µM), inactives show at the highest dose activity change, negative = inhibition, actives largely listed as inhibitors. 340,000 tested, under 10 active. AID 493005, 2010; active = well fitted inhibition curve with a large enough effect in the main read-out, with a control signal flat, not every such curve was filed as active; inconclusive = small, poorly fitted or top-dose-only effect, or effect the other way, or a change in a side signal; inactive = no such curve, though single readings can be large or run the other way; also: % of control where 0% means no effect
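Compounds were pin-transferred onto Tsg101 binding domain (10 uM final) in HEPES pH 7.5 buffer, then FITC-PTAP peptide was added at 50 nM final. After 20 min at RT, polarization reported peptide displacement across a qHTS concentration series.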
PLK1 PBD inh = qHTS for Inhibitors of PLK1-PDB (polo-like kinase 1 - polo-box domain): Primary Screen | AID 720504, 2013 | Potency, µM, for the others: max response, negative = inhibition, actives largely listed as inhibitors | Plk1 PBD binding of FITC phosphopeptide, fluorescence polarization | actives 2.8% (n = 360,000) | Serine/threonine-protein kinase PLK1 (Homo sapiens), P53350; also: series mostly up to about 57 µM; % is scaled to controls: 0 for no effect and ±100 for the full control effect; nearly all actives have a fitted effect of over 65% in size
KAT2A inh = qHTS Assay for Inhibitors of GCN5L2; GCN5L2 HAT assay, ThioGlo1 CoA-SH fluorescence; Potency, µM (doses to about 58.9 µM), for inactives: at the top dose activity change, negative = inhibition, actives largely listed as inhibitors; actives 0.21% (n = 390,000); also: % is scaled to controls: 0 for no effect and ±100 for the full control effect
Target sequence (Q92830 whole entry, looked up): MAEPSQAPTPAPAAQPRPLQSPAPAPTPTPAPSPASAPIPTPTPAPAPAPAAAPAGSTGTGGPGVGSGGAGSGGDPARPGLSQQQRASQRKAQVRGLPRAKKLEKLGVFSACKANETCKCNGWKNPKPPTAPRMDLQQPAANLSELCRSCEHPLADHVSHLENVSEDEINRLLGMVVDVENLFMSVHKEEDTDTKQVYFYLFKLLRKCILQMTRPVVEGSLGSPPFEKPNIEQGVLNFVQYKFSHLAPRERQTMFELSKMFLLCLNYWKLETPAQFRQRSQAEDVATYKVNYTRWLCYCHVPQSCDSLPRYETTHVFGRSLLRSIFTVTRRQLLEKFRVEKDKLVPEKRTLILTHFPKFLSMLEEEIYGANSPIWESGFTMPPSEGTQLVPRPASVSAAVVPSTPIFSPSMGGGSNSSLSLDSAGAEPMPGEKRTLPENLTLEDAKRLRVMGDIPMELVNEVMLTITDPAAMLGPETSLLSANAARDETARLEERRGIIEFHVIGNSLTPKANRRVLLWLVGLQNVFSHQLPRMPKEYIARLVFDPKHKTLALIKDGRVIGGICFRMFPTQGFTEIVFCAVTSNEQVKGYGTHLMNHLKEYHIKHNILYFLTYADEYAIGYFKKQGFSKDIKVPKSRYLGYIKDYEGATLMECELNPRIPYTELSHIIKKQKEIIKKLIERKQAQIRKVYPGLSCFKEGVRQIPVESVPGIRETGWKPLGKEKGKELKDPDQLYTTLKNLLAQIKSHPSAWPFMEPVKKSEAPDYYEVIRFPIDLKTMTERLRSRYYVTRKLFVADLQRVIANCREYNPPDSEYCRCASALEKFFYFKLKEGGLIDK
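Fluorescence readout, Ex340nm/Em540nm: ThioGlo1 (50uM final) reacts with free CoA thiol released as 20nM GCN5L2 acetylates H3(1-25) peptide (75uM) using acetyl-CoA (70uM). Compound and enzyme sat 15 min beforehand; 20 min room-temperature reaction.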
Numbers without * were called inactive; ? = inconclusive; / = no result given; [ ] = remark or other dose. This is a sample that favours compounds with a hit; in the whole collection about 3% have one here. Unless noted, calls follow the shape of the dose curve; as a rule, active = well fitted curve in the direction sought with a large enough effect; inconclusive = small, poorly fitted or top-dose-only effect, or another doubt; inactive = no such curve, though single readings can be large; an effect the other way counts as inactive or inconclusive. Potency is read from the fitted curve at half-maximal effect.

SMILES	USP1 inh	VDR inhibitor	TSG101-PTAP inh	PLK1 PBD inh	KAT2A inh
O=C1C=C(N(CCO)Cc2ccccc2)c2ccccc2C1=O	3.5µM*	?	0%	-26%	-13%
Nc1ccc(NC(=O)c2cccs2)cc1	-26%	3%	0%	0%	-3%
Cc1ccccc1NC(=O)Nc1ccccc1C(N)=O	-8%	-25%	-6%	27µM*	-12%
CCOc1ccccc1-c1ccc2nccn2c1	/	/	/	-8%	/
CN(C)C(=O)c1cc(C(=O)c2ccccc2C(F)(F)F)c[nH]1	?	-2%	-3%	27µM*	-1%
C=C1c2cccc(O)c2C(O)=C2C(=O)[C@]3(O)C(O)=C(C(N)=O)C(=O)C(N(C)C)C3C(O)C12 (stereo partly specified)	/	35µM*	/	/	10µM*
Cc1cc(C)c2c(=O)c(C#N)coc2c1	-20%	-1%	-2%	17µM*	-6%
CCc1ccc(C(=O)CSc2ncn[nH]2)cc1	1%	?	-3%	?	?
Cc1nc2ccccc2n2c(O)c(CC(=O)O)cc12	?	-6%	?	24µM*	-29%
CC(=O)CC1(O)C(=O)N(Cc2ccccc2)c2ccccc21 (stereo unspecified)	-25%	-24%	-11%	27µM*	-11%
COc1cc(C)c(C)cc1S(=O)(=O)n1c(C)nc2ccccc21	-16%	-22%	-4%	27µM*	-8%
NC(=O)c1ccccc1NC(=O)CS(=O)(=O)Cc1ccccc1	-13%	10%	4%	24µM*	-2%
FC(F)(Cl)c1nnc2ccc(Sc3ccccn3)nn12	-20%	-10%	-1%	21µM*	-7%
Cc1ccc(NC(=O)C2CCCN(S(=O)(=O)c3ccc(C)cc3)C2)cc1 (stereo unspecified)	10%	4%	/	/	-2%
COC(=O)c1c(NC(=O)CCCOc2ccccc2C)sc2c1CCC2	-22%	-24%	/	/	-11%
NC(=O)c1ccccc1NC(=O)C1CCCN(c2ncnc3onc(-c4ccc(F)cc4)c23)C1 (stereo unspecified)	-12%	0%	/	/	-12%
CCC(=O)Nc1ccc(OCc2nc3ccccc3s2)cc1	-25%	?	-1%	17µM*	-20%
CC(C)CCN(CC(=O)NCc1ccc(F)cc1)S(=O)(=O)c1ccccc1F	-18%	7%	-7%	-4%	1%
O=C(O)CCC(=O)CCC(=O)c1ccc(Cl)cc1	-12%	?	-1%	-7%	-3%
N#C/C(=C/c1ccc(N2CCOCC2)o1)C(=O)Nc1ccccc1	25µM*	17%	?	79%	0%
CN(C)C(=O)CCc1ccc2c3c([nH]c2c1)[C@]1(C)[C@@H](C(=O)N2CCOCC2)C[C@H](CC(=O)NCCC2=CCCCC2)C(=O)N1CC3	-22%	-12%	-2%	-4%	0%
Cc1ccccc1OCC(=O)NCC(=O)OCC(=O)c1ccc2c(c1)CCCC2	/	-4%	/	/	/
O=S(=O)(NN1CCOCC1)c1ccc(Br)cc1	-23%	?	-2%	7.5µM*	-20%
O=[N+]([O-])c1nccn1CCCCCCCCCCCN1CCOCC1	/	/	/	2%	/
Cc1oc2ncn(CC(C)C)c(=O)c2c1C(=O)Nc1cc(F)ccc1F	-22%	5%	/	/	-1%
SMILES	USP1 inh	VDR inhibitor	TSG101-PTAP inh	PLK1 PBD inh	KAT2A inh
Cc1ccc(SCCCCN2CCOCC2)cc1	-18%	15%	2%	-13%	-5%
O=C(CCNC(=O)c1ccccc1Cl)N/N=C\c1ccc(O)cc1	-13%	22µM*	2%	12µM*	-2%
CN(C)[C@H]1C(=O)C(C(=O)NCN2CCCC2)=C(O)[C@]2(O)C(=O)C3=C(O)c4c(O)cccc4[C@](C)(O)[C@H]3C[C@H]12	/	?	/	/	1.8µM*
COc1ccc(N(C(C)C(=O)N/N=C/c2ccc(OC(C)C)cc2)S(C)(=O)=O)cc1 (stereo unspecified)	-5%	11%	-8%	2%	1%
Cc1nn(-c2ccccn2)c2c1C(=O)C(Br)CC2 (stereo unspecified)	-11%	18µM*	-1%	3µM*	-7%
O=C(CN(C1CCCCC1)S(=O)(=O)c1ccc(F)cc1)NCC1CCCO1 (stereo unspecified)	-19%	?	0%	30µM*	/
O=C(CSc1ncc(C(F)(F)F)cc1Cl)N1CCNC1=O	-18%	-12%	-6%	27µM*	0%
Cc1cccc(N2C(=O)/C(=C\c3ccc(OC(F)F)cc3)c3ccccc3C2=O)c1	?	35µM*	-17%	2.4µM*	-27%
CCOC(=O)c1nn(-c2ccccc2)c(=O)c2c(NC(C)=O)scc12	-6%	-7%	0%	-10%	-2%
O=C(NCCN1CCN(C(=O)c2ccc(Br)cc2)CC1)c1ccc(Br)cc1	-23%	4%	-2%	-4%	-1%
Cc1cn(C)c(CC(=O)N2CCN(c3cccc(Cl)c3)CC2)c1C(=O)O	-15%	9%	/	/	0%
CCOC(=O)c1ccc(/C=C2/C=C(c3ccccc3)N(c3ccc(Cl)c(C(=O)O)c3)C2=O)cc1	25µM*	?	?	18%	-17%
CCN(CC)C(=O)COC(=O)c1cc(-c2ccc(OC)cc2)nc2ccccc12	-11%	-1%	3%	0%	-6%
O[C@@H]1[C@@H]2c3cc4c(cc3CN3CCC(=C[C@@H]1O)[C@H]23)OCO4	/	0%	/	/	9%[21.4 µM]
Cc1ccsc1C(=O)N1CCCC1(C)C(=O)NCC(C)C (stereo unspecified)	/	/	/	-13%	/
O=C(Cc1ccc2ccccc2c1)Nc1ccccc1Br	-33%	-4%	-1%	-4%	-3%
Cc1ccc(Nc2n[nH]c(=S)s2)c(C)c1	-16%	/	/	24µM*	/
CC1=C(C(N)=O)C(c2ccncc2)n2nc(-c3ccccc3Cl)nc2N1 (stereo unspecified)	-11%	9%	-3%	30µM*	1%
CN(C)C(CNS(=O)(=O)c1cc([N+](=O)[O-])ccc1Cl)c1ccco1 (stereo unspecified)	-15%	-2%	-6%	27µM*	-2%
O=C(N/N=C/c1c[nH]c2ccccc12)c1[nH]c2ccc(Br)cc2c1-c1ccccc1	?	-16%	-1%	8.4µM*	-6%
Cc1nc2c(=O)[nH]c(=S)[nH]c2[nH]c1=O	-19%	-10%	-9%	21µM*	/
COc1cccc(-c2ccc3ncnc(NCc4ccc(OC)cc4OC)c3c2)c1	/	-10%	/	/	-18%
CN1C(=O)/C(=N/OC(=O)c2ccccc2)c2ccccc21	-6%	-18%	-5%	12µM*	-8%
CC(=O)Nc1ccc2nc(SCC(=O)NCCOc3ccccc3)sc2c1	-14%	?	1%	3.4µM*	1%

Screens (PubChem BioAssay)
